High-throughput results (PubChem BioAssay)
D2 ag-1: HTS Assay for Allosteric Agonists of the Human D2 Dopamine Receptor: Primary Screen for Agonists; D(2) dopamine receptor (Homo sapiens), P14416; HEK293 T-REx D2 cells, calcium flux agonist mode; activation, % at 2 µM; hit rate 0.53% among 340,000; AID 485358, 2010;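 active = activation over 3 SD above normal in the single-dose calcium agonist read, cut at about 30% in these data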; also: 0% is about no effect
Target sequence (P14416 whole entry, looked up): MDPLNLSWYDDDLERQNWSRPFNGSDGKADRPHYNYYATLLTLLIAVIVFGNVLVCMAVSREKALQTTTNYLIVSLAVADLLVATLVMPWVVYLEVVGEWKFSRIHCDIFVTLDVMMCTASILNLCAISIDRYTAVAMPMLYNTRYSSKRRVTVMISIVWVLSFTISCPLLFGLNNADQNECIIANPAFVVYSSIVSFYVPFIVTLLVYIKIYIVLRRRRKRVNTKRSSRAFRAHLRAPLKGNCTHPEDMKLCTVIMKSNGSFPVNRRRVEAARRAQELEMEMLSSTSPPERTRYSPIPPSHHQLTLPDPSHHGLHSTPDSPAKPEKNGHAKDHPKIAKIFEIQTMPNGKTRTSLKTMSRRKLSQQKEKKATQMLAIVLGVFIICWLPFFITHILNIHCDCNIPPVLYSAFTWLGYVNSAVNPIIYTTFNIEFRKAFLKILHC
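Calcium-flux readout, 1 cycle/sec over 180 s following compound pin transfer, in inducible HEK293 Trex D2 cells (force-coupled); dopamine controls included. Positive calcium responses during this window marked compounds as potential agonists.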
D2 PAM-1: HTS Assay for Positive Allosteric Modulators of the Human D2 Dopamine Receptor: Primary Screen for Potentiators. HEK293 T-REx D2, calcium flux, EC20 dopamine potentiation. hit rate 0.34% among 340,000. D(2) dopamine receptor (Homo sapiens), P14416. potentiation, % at 10 µM;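 active = potentiation over 3 SD above the plate norm, cut at about 30% in these data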; also: 0% is about no effect
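Potentiation of an EC20 dopamine calcium response is measured in a force-coupled, tetracycline-inducible Hek293 Trex D2 line. Compound-only kinetic reads over 180 s flag agonists before dopamine addition.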
D2 antagonist: HTS Assay for Allosteric Antagonists of the Human D2 Dopamine Receptor: Primary Screen for Antagonists | inhibition, % at 10 µM | D(2) dopamine receptor (Homo sapiens), P14416 | HEK293 TREx D2 cells, calcium flux, dopamine EC80 | AID 485344, 2010 | hit rate 2% among 340,000; in the data active = inhibition above about 30%; inactive = below that, where a call was filed; also: 0% is about no effect
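Calcium flux kinetic readout in an inducible HEK293 TREx D2 line plated overnight at 30 C. After 180 s compound exposure, an EC80 dopamine challenge follows with another 180 s kinetic read to detect antagonism.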
D2 PAM-2: Beta-Arrestin HTS for Positive Allosteric Modulators of the Human D2 Dopamine Receptor: Potentiators. potentiation, % (no concentration beside the values). D(2) dopamine receptor (Homo sapiens), P14416. DiscoveRx D2 beta-arrestin cells, luminescence, 90 min; 100% = 57 uM dopamine signal. hit rate 0.23% among 360,000. AID 624464, 2012; in the data active = potentiation above about 50%; inconclusive = mostly about 30% to 49%
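PathHunter D2 cells, attached overnight at 37 deg C, received compound in DMSO plus dopamine at EC20 (50 nM final) for 90 min at 37 deg C. Beta-arrestin recruitment was read as luminescence after 1 h with detection reagent at ambient temperature.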
D2 ag-2: Beta-Arrestin HTS for Positive Allosteric Modulators of the Human D2 Dopamine Receptor: Agonists; DiscoveRx PathHunter D2 beta-arrestin, luminescence, 90 min; 100% = 57 uM dopamine signal; hit rate 0.084% among 360,000; activation, % (no concentration beside the values); in the data active = activation above about 40%; inconclusive = between about 15% and that limit
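Agonist mode: compounds alone added to overnight-plated D2 PathHunter cells for 90 min at 37 C, with 57 uM final dopamine (EC100) defining full response. Beta-arrestin recruitment detected by chemiluminescent reagent, read after 1 h at ambient temperature.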
* hit, by the source's call; ? = inconclusive; nt = no result shown; ! = a repeat was not active. Most compounds without a hit are left out; they make up all but 2.4% or so of the library.

SMILES	D2 ag-1	D2 PAM-1	D2 antagonist	D2 PAM-2	D2 ag-2
CCc1nc(-c2cc(S(=O)(=O)N3CCN(c4ccccc4)CC3)ccc2OC)no1	1	-4	nt	nt	nt
CCS(=O)(=O)n1nc(-c2ccco2)nc1NCc1ccc(C(C)C)cc1	0	7	nt	nt	nt
COc1ccc(N2C(=O)CSC23C(=O)N(CC(=O)NC2CCCCC2)c2ccccc23)cc1 (stereo unspecified)	-1	-8	nt	nt	nt
CC1CCCC(C)N1C(=O)CSc1nnc(C2CCCCC2)o1 (stereo unspecified)	0	-8	90*	-17	-5
COc1cc(C)nc(N2CCCC(C(=O)Nc3cc(Cl)ccc3OC)C2)n1 (stereo unspecified)	1	81*	7	-1	1
NC(=NCc1ccccc1)c1cccc([N+](=O)[O-])c1	-1	1	-11	-6	4
O=S(=O)(c1ccc2nc(-c3ccco3)c(-c3ccco3)nc2c1)N1CCOCC1	-2	17	-2	56*	4
O=C(Nc1ccccc1)N1CCc2ccccc21	0	-11	-12	-7	-3
Cn1c(CN2CCCCC2)nc2cc(NC(=O)c3ccc(Cl)cc3)ccc21	33*!	10	31*	-3	6
CC(=O)N1c2ccc(S(=O)(=O)N3CCN(c4ccc(C)cc4C)CC3)cc2CC1C (stereo unspecified)	-1	-3	nt	nt	nt
CCSc1nnc(NC(=O)c2csc3c2CCC(C)C3)s1 (stereo unspecified)	nt	nt	nt	1	0
Cc1onc(-c2ccccc2)c1C(=O)OCCOc1ccccc1F	2	3	38*	-4	0
CCOC(=O)c1c(C)oc2nc(C)nc(NCc3cccc(OC)c3)c12	-1	5	nt	nt	nt
COc1ccc2oc(=O)cc(CN3CCN(C(=O)c4ccccc4Br)CC3)c2c1	1	3	nt	nt	nt
CC(=O)N1CCc2cc(Br)cc(S(=O)(=O)CCC(=O)N3CCN(c4ccc(F)cc4)CC3)c21	1	10	nt	nt	nt
O=C(NCc1ccccc1CN1CCCC1)c1cccc(S(=O)(=O)N2CCOCC2)c1	0	-14	49*	-35	-3
COc1cc(S(=O)(=O)NC2CCSc3ccccc32)ccc1NC(C)=O (stereo unspecified)	-2	33*	6	-5	-2
CCN(CCCn1c(=S)[nH]c2ncccc2c1=O)c1ccccc1	-1	1	-2	-6	-2
O=C(Oc1ccccc1C(=O)N1CCOCC1)c1cccc(Br)c1	0	3	47*	-12	0
O=C(c1cccs1)N1CCN(c2ncccn2)CC1	0	-10	15	2	-2
Cc1cc(-c2cc(C(=O)NC3CCCC3)on2)nc(NCC2CC2)n1	0	10	33*	-1	-2
Cc1cccc(C(=O)Nc2ccc(C(=O)N/N=C/c3ccc4c(c3)OCO4)cc2)c1	-1	-12	-14	-5	-1
COc1ccccc1C(=O)Nc1ccc(C(=O)OCc2cc(=O)n3ccsc3n2)cc1	-1	1	nt	nt	nt
COc1ccc(/C=C/c2ccncc2)c2ccccc12	-1	9	45*	14	2
CCOc1cc(CNc2ccc(O)cc2)ccc1OCc1ccc(Cl)cc1	0	-10	nt	nt	nt
SMILES	D2 ag-1	D2 PAM-1	D2 antagonist	D2 PAM-2	D2 ag-2
Cc1cccc(/C(N)=N/OC(=O)c2cccs2)c1	nt	nt	nt	112*	?
CC(C)Oc1ccc(CNC(=O)c2ccc(CS(=O)c3cccc(Cl)c3)o2)cc1 (stereo unspecified)	-1	-5	nt	nt	nt
CC(C)Oc1ccc(CNC(=O)CCCn2c(=O)c3cccn3c3cccnc32)cc1	1	4	nt	nt	nt
COCCn1c(CCC(=O)Nc2ccc(C)c(Cl)c2)nc2cccnc21	0	-17	nt	nt	nt
C=CCNc1nc(SC)nc2ccsc12	0	-4	32*	-18	-1
O=C(COc1ccc(/C=N/NC(=O)c2ccncc2)cc1)Nc1ccc([N+](=O)[O-])cc1	-3	nt	42*	-3	-2
COc1ccc(C2=NS(=O)(=O)N(C)C(C(=O)Nc3ccc(OC)c(OC)c3)=C2)cc1	0	-20	56*	-14	-3
CCCCN(Cc1cc2cc(C)ccc2[nH]c1=O)C(=O)c1cccc(Cl)c1	-1	9	nt	nt	nt
COc1ccc(-c2nc(SCC(=O)Nc3ccc4c(c3)OCCO4)c(-c3ccc(C)cc3)[nH]2)cc1OC	nt	-12	nt	nt	nt
CC(SCc1cc(=O)n2c([nH]c3ccccc32)c1C#N)C(=O)O (stereo unspecified)	1	-3	2	-8	0
Cn1nnnc1Sc1ccc([N+](=O)[O-])cc1Cl	1	2	-18	19	7
COc1cccc(C2=CC(c3ccccc3F)n3ncc(C(=O)Nc4ccc(F)cc4)c3N2)c1 (stereo unspecified)	nt	-1	nt	nt	nt
CC(=O)c1cccc(NC(=O)c2ccc3ccccc3c2)c1	0	-3	31*	2	0
COc1cccc(/C=N\NC(=O)c2cc(OCC(F)(F)F)ccc2OCC(F)(F)F)c1	-1	31*	-4	-4	-4
COc1cccc2sc3cc(C#CC4(O)CCCCC4)ccc3c(=O)c12	nt	nt	nt	10	?
COc1ccc(CNC(=O)CN2N=C(c3ccccc3)CCC2=O)c(OC)c1	1	-9	nt	nt	nt
O=C(CCS(=O)(=O)c1cc(Br)cc2c1N(C(=O)C1CC1)CC2)NCc1ccccc1Cl	-2	4	nt	nt	nt
NC(=O)c1ccccc1NC(=O)CC12CC3CC(CC(Br)(C3)C1)C2	5	36*	-5	-5	-1
O=C(NCC1CCCO1)C(=O)NCC(c1ccco1)N1CCN(c2ccccc2)CC1 (stereo unspecified)	35*	-6	20	-8	14
COCCn1nnnc1C(c1ccccc1OC)N1CCN(c2ccccc2F)CC1 (stereo unspecified)	2	-2	2	4	0
O=C(Nc1cc(=O)c2ccccc2o1)N1CCOCC1	1	31*	-2	-9	-1
CCOC(=O)c1c(C(=O)OCC)c(C)n(CCc2ccc(OC)c(OC)c2)c1C	-3	0	33*	28	2
O=C(c1ccc(Cl)cc1)N1CCN(c2cccc3[nH]ccc23)CC1	6	2	9	-6	-4
N#Cc1c(-c2cccs2)cc(-c2cccnc2)nc1N	0	-2	49*	-1	0
CC1CCN(c2ccc(-c3nc(C(C)C)no3)cc2[N+](=O)[O-])CC1	-1	nt	nt	nt	nt
